# Experimental data published in ChEMBL document CHEMBL4513216, “Probing the Open Global Health Chemical Diversity Library for Multistage-Active Starting Points for Next-Generation Antimalarials” (ACS Infect Dis, 2020).
# Out of some 65,000 compounds screened, about 2,100 (3.2%) showed an effect of 50% or more. The median lay at about -52%. The sample holds strong results, similar compounds and a random draw of the others, so the mix is not that of the screen.
# Tested on: Plasmodium falciparum
# Test: Screen against P. falciparum Asexual Blood Stage (ABS), at 5uM
# Assay type: functional, Dd2
# Details: tested at 5 uM
row,SMILES,INHIBITION [%]
1,CC(=O)N1CC[C@@]2(O)CCCC[C@H]2[C@@H]1c1ccc2c(c1)OCO2,-87.3
2,Cc1cnn(CCNCc2ccc(OCc3noc(C)n3)cc2)c1,-14.8
3,CC(C)(C)OC(=O)N1CCCN(Cc2ccon2)c2ccccc21,84.5
4,Cn1cc(CNCCOc2ccc(F)c(F)c2)c(-c2cccnc2)n1,54.4
5,COCCNC(=O)[C@H]1CN(c2nnc(C)s2)C[C@H]2OCC[C@@H]12,-167
6,CS(=O)(=O)N1C[C@H]2CC[C@@H](C1)N(C/C=C/c1ccc(F)cc1)C2,-43.1
7,CSc1ccc(C(CNC(=O)C2CC2)N2CCc3sccc3C2)cc1 (stereo not drawn),20.6
8,CC(C)CNC(=O)c1nn(C)c(NC(=O)Cc2ccccc2)c1F,-85.1
9,CCNC(=O)C1CCN(c2cc(-c3ccccc3)nc3ccnn23)C1 (stereo not drawn),-26.4
10,O=C(CC1CC1)N[C@@H]1CN(C(=O)c2ccoc2)C[C@@H]2CCCO[C@@H]21,-102
11,CCOCc1nc(-c2ccc(F)cc2Cl)n(C)n1,-121
12,CCC(Nc1ccc(CCN2CCCCC2)cc1)C(N)=O (stereo not drawn),1.58
13,CCN(CC)c1ccc(NS(=O)(=O)c2cnn(C)c2)cn1,-98.6
14,Cc1cc(N2CCC(c3ncc[nH]3)CC2)cc(C)n1,-26.7
15,CN(C)C(=O)CN1CCCC1c1cccc(Cc2ccccc2F)n1 (stereo not drawn),68.8
16,CC(CNC1CCN(Cc2ccncc2)CC1)c1ccc(F)cc1F (stereo not drawn),70
17,Cc1nc(CN2CCCC(NCc3cccc4ccccc34)C2)no1 (stereo not drawn),58.3
18,Cc1nc(CN2C[C@@H](NS(=O)(=O)N(C)C)[C@H](C(C)C)C2)cs1,19.1
19,CC(C)c1nnc(CN2CCc3ccc(S(N)(=O)=O)cc32)o1,-105
20,O=C(CSCCN1CCOCC1)N1CCc2ccccc2C1,-92.5
21,CN(Cc1ccccc1)CC1CC2(CO1)CN(Cc1nccs1)C2 (stereo not drawn),6.81
22,Cc1nc(CNC(=O)Nc2cc(F)ccc2N2CCN(C)CC2)no1,-28.8
23,CC(C1CCN(Cc2cccc(OC(F)F)c2)CC1)N1CCOCC1 (stereo not drawn),68.3

row,SMILES,INHIBITION [%]
1,CN(Cc1ccc(-n2cccn2)cc1)c1cc(N)nc(N)n1,41.7
2,CC(=O)N(Cc1ncc(C)o1)C1CCN(Cc2nccn2C)C1 (stereo not drawn),-133
3,Cc1nc(NC(=O)NCc2cccnc2NCCN(C)C)sc1C,-8.39
4,Cc1nccc(N[C@H]2CN(CC(C)(C)N3CCOCC3)C[C@@H]2C2CC2)n1,63.5
5,Cn1ccc(C(=O)NCc2cccc(NC(=O)C3CCC3)c2)cc1=O,-218
6,COc1ccc(Oc2ncccc2C(F)(F)F)cc1CN1CCCC1,32.5
7,COCCN1CCN(C(=O)N2CCCC2)Cc2ccc(C)nc21,-114
8,CN(C)CCN(Cc1ccc(Cl)cc1)C(=O)c1cnccn1,35.1
9,CC(=O)N[C@@H]1CN(C2CCN(c3ccccc3F)CC2)C[C@H]1C(C)C,-24.8
10,O=C(C1CCC1)N1CCN(Cc2ccsc2)[C@H]2CS(=O)(=O)C[C@H]21,-87.7
11,CN1C[C@H](c2ccccc2)[C@H]2CN(C(=O)Cc3cccc(O)c3)CC[C@H]21,48.1
12,O=C1CC[C@H]2[C@H](CCN2C(=O)C2CCOC2)N1Cc1ccncc1 (stereo partly drawn),-87.6
13,Cc1ncc(CN(C)CCO)c2cc(C(=O)c3ccc(Br)cc3)oc12,49.9
14,Cc1cnn(CC(C)NCc2ccc(-n3cccn3)cc2)c1 (stereo not drawn),-72.7
15,Cc1cccc(CN2CCC3(CC(C(=O)NCC(C)C)=NO3)C2)c1 (stereo not drawn),-93.1
16,NC(=O)C1CCN(c2nc3nccc(-c4cccnc4)c3c(=O)[nH]2)CC1,-16.2
17,Fc1cc(Oc2ccc(C(F)(F)F)cn2)cc(F)c1CN1CCCC1,24.4
18,O=C(c1cccnc1N1CCCCC1)N1CCCC(n2ccnc2)C1 (stereo not drawn),29.5
19,CN(C)S(=O)(=O)N1C[C@H]2CC[C@@H](C1)N(CCC(=O)NCc1ccco1)C2,-109
20,Cc1ccc(CN(CCCN2CCOCC2)Cc2cnc(C)n2C)o1,55.1
21,CS(=O)(=O)C1CCN(S(=O)(=O)Cc2cccc(F)c2)CC1,-89.8
22,Cc1cc(N(Cc2cccs2)C2CC2)n2nc(C(F)(F)F)nc2n1,67.3
23,COc1ccc(NS(=O)(=O)C=c2[nH]c(=O)n3cccc3c2=O)cc1Cl,-76.2

row,SMILES,INHIBITION [%]
1,O=C(CCN1CCOC(C(F)(F)F)C1)NCc1cccc(Cl)c1 (stereo not drawn),-53.515
2,CC(=O)N(Cc1noc(C)n1)C1CCN(CCOc2ccccc2)C1 (stereo not drawn),-79.1
3,CN(Cc1ccco1)[C@@H]1CN(Cc2cnn(C)c2)[C@@H]2CCCO[C@H]12,27.3
4,Cn1nc(CN2CCCC2)c2c1CN(c1cnccn1)CC2,-56
5,CN(C)C(C(=O)NCC1(N(C)C)CCOCC1)c1ccccc1F (stereo not drawn),-6.85
6,O=C(O)CC(CC(=O)NCCc1ccsc1)c1cccs1 (stereo not drawn),-112
7,CCN1C[C@@H]2[C@@H](OC)CCN(S(=O)(=O)c3ccccc3)[C@@H]2C1,33.8
8,Cn1cc(CN2CCOCC3(CCN(C4CCOCC4)C3)C2)cn1 (stereo not drawn),-41.5
9,CC(=O)N1CCN(C(=O)CN2CCCC2c2c(C)nn(C)c2C)CC1 (stereo not drawn),-90.6
10,Cc1cc(C)nc(NCCC(=O)NCCn2ccnc2C)n1,-55.9
11,Cc1noc(C)c1CN1CCO[C@H]2CN(Cc3ccc(F)cc3)C[C@H]21,55.3
12,Cc1nccn1CCCn1cncc1-c1ccc2c(c1)CCCN2C,-15.5
13,c1cnc2ccc(C[C@@H]3CC[C@H](CN4CCCOCC4)O3)cc2c1,57.9
14,CC(C)c1nnc2n1CCN(Cc1ccc3c(c1)OCCO3)C2,-93.4
15,CNC(=O)c1nc(CN2CCOC(Cc3ccc(F)cc3)C2)no1 (stereo not drawn),51.7
16,COc1ccc(CCN(C)CCS(=O)(=O)c2ccc(Cl)cc2)cc1OC,-7.75
17,c1cnn(CC2CN(Cc3csc(C4CCCCC4)n3)CCO2)c1 (stereo not drawn),-70
18,CC(C)(CN1C[C@H](Nc2ncccn2)[C@@H](C2CC2)C1)N1CCOCC1,50.5
19,CCNC(=O)[C@@H]1C[C@@H](N)CN1Cc1ccc(Sc2ccc(C)cc2)o1,63.9
20,CN1CCN(c2ccncc2S(=O)(=O)N2CCCCC2)CC1,-92.3
21,CCn1cc(CN2CCCC(c3[nH]ncc3-c3ccc(F)cc3)C2)cn1 (stereo not drawn),60.9
22,CCc1ccc(CN2CCc3c(nnn3C)C2COC)cc1 (stereo not drawn),-44.1
